# Compound activity: PubChem, several laboratories
# Shown are actives, neighbours in structure and some others; about 6.6% of the full set was active somewhere.
# Mtb FBA inh – Mtb FBA enzyme inhibitors, primary screen, biochemical, fluorescence, strain H37Rv; Fructose-bisphosphate aldolase (Mycobacterium tuberculosis (strain ATCC 25618 / H37Rv)), …; purified M. tuberculosis FBA, fluorescence read-out; inhibition, % at 1 µM; 360,000 tested, 2.3% active; in the data active means inhibition above about 27%;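 further: 0% = vehicle and 100% = reference inhibitor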
# GDH-TPI counter-1 – GDH-TPI coupling enzyme inhibitors, primary screen, artefact control for M. tuberculosis FBA inhibitor project, biochemical, absorbance, full deck; inhibition, % at 4.8 µM; 360,000 tested, 1.2% active; GDH-TPI coupled enzyme counterscreen, NADH absorbance; in the data active means inhibition above about 30%;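 further: 0% = DMSO wells and 100% = wells lacking the enzyme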
# Bead autofluor – flagged as autofluorescent in microsphere protease counterscreen | compound autofluorescence counterscreen, microsphere flow cytometry; hits give high values | fluorescence intensity (test concentration not listed) | 360,000 tested, 3.1% active; in the data active means fluorescence intensity above about 16000; inconclusive means no clear call, values can overlap the other calls
# BoNT-A LC inh2 – BoNT/A light chain protease inhibitors, primary screen, biochemical, flow cytometry, MLPCN library | Botulinum neurotoxin type A light chain protease (Clostridium botulinum A str. ATCC 3502) | multiplex microsphere protease substrate cleavage | inhibition, % at 10 µM | 360,000 tested, 0.17% active | AID 588499, 2011; further: plate controls were buffer without enzyme for full effect and enzyme alone for no effect
# BoNT-F LC inh – BoNT/F light chain protease inhibitors, primary screen, biochemical, flow cytometry, MLPCN library. Botulinum neurotoxin type F light chain protease (Clostridium botulinum). Multiplex microsphere protease cleavage assay. inhibition, % at 10 µM. 360,000 tested, 0.22% active; in the data active means inhibition above about 35%, passing the limit was not always enough; inconclusive means no clear call, values can overlap the other calls; further: plate controls were buffer without enzyme for full effect and enzyme alone for no effect
# Anthrax LF prot – Bacillus anthracis LF protease inhibitors, primary screen, biochemical, multiplex microsphere, MLPCN library; multiplex microsphere protease cleavage assay; inhibition, % at 10 µM; 360,000 tested, 0.12% active; further: plate controls were buffer without enzyme for full effect and enzyme alone for no effect
# Target sequence (P15917 whole entry, looked up): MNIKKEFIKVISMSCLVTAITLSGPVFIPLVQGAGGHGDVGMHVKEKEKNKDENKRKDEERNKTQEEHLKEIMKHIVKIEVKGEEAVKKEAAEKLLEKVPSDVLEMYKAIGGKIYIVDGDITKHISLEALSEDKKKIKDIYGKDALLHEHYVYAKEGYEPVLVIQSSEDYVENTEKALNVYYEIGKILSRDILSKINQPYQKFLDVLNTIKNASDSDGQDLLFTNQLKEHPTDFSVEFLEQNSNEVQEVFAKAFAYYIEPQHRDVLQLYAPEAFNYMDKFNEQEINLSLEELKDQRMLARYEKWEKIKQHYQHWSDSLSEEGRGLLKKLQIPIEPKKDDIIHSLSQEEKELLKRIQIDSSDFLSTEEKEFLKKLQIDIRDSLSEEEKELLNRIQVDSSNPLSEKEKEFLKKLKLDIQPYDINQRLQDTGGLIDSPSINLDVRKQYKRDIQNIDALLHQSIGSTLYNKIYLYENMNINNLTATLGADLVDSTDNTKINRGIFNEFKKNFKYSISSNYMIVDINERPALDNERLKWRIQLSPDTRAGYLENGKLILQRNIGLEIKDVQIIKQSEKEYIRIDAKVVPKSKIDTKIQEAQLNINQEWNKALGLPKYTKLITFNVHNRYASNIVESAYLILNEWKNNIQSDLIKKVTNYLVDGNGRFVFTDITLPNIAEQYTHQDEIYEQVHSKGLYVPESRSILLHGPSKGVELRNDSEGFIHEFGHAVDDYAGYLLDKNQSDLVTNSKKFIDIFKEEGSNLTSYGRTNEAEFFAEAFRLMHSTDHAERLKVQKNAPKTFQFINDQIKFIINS
# Mtb FBA confirm – M. tuberculosis aldolase blockers, biochemical, fluorescence, strain H37Rv, confirmation; AID 651616, 2012; purified M. tuberculosis FBA, fluorescence read-out; shares compounds with Mtb FBA inh; 5,600 tested, 78% active; inhibition, % at 1 µM; in the data active means inhibition above about 27%;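 further: 0% = vehicle wells and 100% = reference inhibitor wells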
# GDH-TPI counter-2 – GDH-TPI coupling enzyme inhibitors, artefact control for M. tuberculosis FBA inhibitor project, biochemical, fluorescence, high throughput; shares compounds with Mtb FBA inh; 5,600 tested, 81% active; GDH-TPI coupled enzyme counterscreen; inhibition, % at 1 µM; in the data active means inhibition above about 10%
# GDH-TPI dose – GDH-TPI coupling enzyme inhibitors, dose response, artefact control for M. tuberculosis FBA inhibitor project, biochemical, fluorescence, IC50 | shares compounds with Mtb FBA inh | GDH-TPI coupled enzyme assay, artifact counterscreen | IC50, µM | 170 tested, 79% active | AID 652145, 2013; call rule not given here
# * hit, by the source's call; ? = inconclusive; . = not tested or not shown; + = active, no number. Unless noted, no stated cut-off is given here; in the data, active means inhibition above about 30%; inconclusive means no clear call, values can overlap the other calls; inactive means below that.
SMILES,Mtb FBA inh,GDH-TPI counter-1,Bead autofluor,BoNT-A LC inh2,BoNT-F LC inh,Anthrax LF prot,Mtb FBA confirm,GDH-TPI counter-2,others
CC(=O)CSc1nnc(-c2ccc(S(=O)(=O)N3CCOCC3)cc2)n1C,5,4,6054,-1,3,-1,.,.,
Nc1nnc(SCc2cn3cc(Cl)ccc3n2)s1,5,9,2077,-1,-6,0,.,.,
CCOc1ccc(CCNC(=O)c2ccc3nc(CC)c(CC)nc3c2)cc1,3,15,4419,0,6,0,.,.,
COCC(C)OC(=O)c1c(N)n(CC(C)C)c2nc3ccccc3nc12 (centres undefined),99*,9,4446,6,-7,2,4,3,
Cc1cccc(NC2SC(=O)NC2=O)c1 (centres undefined),1,5,4922,-1,-3,-1,.,.,
Cc1ccsc1C(=O)N1CCC1(C)C(=O)NS(=O)(=O)c1ccccc1C(F)(F)F (centres undefined),6,3,3802,0,-5,-4,.,.,
Cc1ccc2cc(C#N)c(NCCNC(=O)C3CC3)nc2c1C,32*,-2,5739,0,-1,-6,133*,111*,
S=C(Nc1ccc(-c2nc3ccccc3[nH]2)cc1)Nc1cccnc1,89*,11,6239,-2,-3,0,64*,60*,
COc1ccc(-c2cc(C(=O)OCc3ccccn3)c3ccccc3n2)cc1,44*,1,3906,3,-12,-3,107*,86*,
CC(C)Cn1c(N)c(C(=O)NCC2CCCO2)c2nc3ccccc3nc21 (centres undefined),85*,20,4009,22,20,16,60*,35*,
CCOC(=O)c1ccc2ncc(C(=O)OCC)c(NCc3ccco3)c2c1,62*,18,3157,0,8,-3,8,1,
Cc1ccn2cc(CCNC(=O)COc3ccccc3)nc2c1,35*,-6,3275,1,-5,-4,46*,30*,
COCCn1c(SCC(=O)NC2CCCCC2)nnc1-c1ccncc1,-6,4,4604,0,5,-2,.,.,
CCCCN(C(=O)Cc1ccc(S(=O)(=O)N2CCOCC2)s1)c1c(N)n(CC(C)C)c(=O)[nH]c1=O,7,6,?,6,22,-2,.,.,
Cc1c(NC(=O)C(C)C)cccc1-c1nc2ncccc2o1,29*,9,4089,-1,22,-4,-7,-8,
Cc1ccc2nc(NCCCO)nc(-c3ccccc3)c2c1,31*,5,5540,1,-7,2,+,+,
CCOc1cc(/C=C(/NC(C)=O)C(=O)O)cc(Cl)c1OCc1cccc(Br)c1,2,1,4584,0,8,0,.,.,
CCN(CC)S(=O)(=O)c1cccc(S(=O)(=O)N2CCCCC2)c1,-1,2,5442,-1,-10,-7,.,.,
COc1cccc(N2CC(NS(=O)(=O)c3ccc4ccccc4c3)CC2=O)c1 (centres undefined),-1,7,.,.,.,.,.,.,
CCN1CCSc2ccc(C(=O)NCc3cc(Br)ccc3OC)cc21,37*,-7,6990,0,-2,-4,102*,76*,
Cc1cc(=O)[nH]c2nc3ccccc3n12,47*,16,3568,0,-3,1,76*,60*,
COc1ccc(OC)c(/C=N/NC(=O)CC(=O)NC2CCCCC2)c1,105*,2,4221,2,-4,-3,152*,122*,
